Where “and” joins values, the source holds several entries; their conditions need not be identical. Identical values can stand only once. The campaign covered roughly 16,000 compounds. About 5,800 (36%) were called active. Inconclusive results (about 23%) are left out. Calls come from the whole dose curve; as a rule, active = well fitted curve in the direction sought with a large enough effect; inconclusive = small, poorly fitted or top-dose-only effect, or effect the other way; inactive = no such curve, though single readings can be large or run the other way. This is one part of the list. Some structures have more than one record in an assay (separate samples or runs), and their calls can disagree.
% is set by controls: 0 for no effect and ±100 for the full control effect.

Cytochrome P450 2C19 (Homo sapiens), sequence (P33261 whole entry, looked up): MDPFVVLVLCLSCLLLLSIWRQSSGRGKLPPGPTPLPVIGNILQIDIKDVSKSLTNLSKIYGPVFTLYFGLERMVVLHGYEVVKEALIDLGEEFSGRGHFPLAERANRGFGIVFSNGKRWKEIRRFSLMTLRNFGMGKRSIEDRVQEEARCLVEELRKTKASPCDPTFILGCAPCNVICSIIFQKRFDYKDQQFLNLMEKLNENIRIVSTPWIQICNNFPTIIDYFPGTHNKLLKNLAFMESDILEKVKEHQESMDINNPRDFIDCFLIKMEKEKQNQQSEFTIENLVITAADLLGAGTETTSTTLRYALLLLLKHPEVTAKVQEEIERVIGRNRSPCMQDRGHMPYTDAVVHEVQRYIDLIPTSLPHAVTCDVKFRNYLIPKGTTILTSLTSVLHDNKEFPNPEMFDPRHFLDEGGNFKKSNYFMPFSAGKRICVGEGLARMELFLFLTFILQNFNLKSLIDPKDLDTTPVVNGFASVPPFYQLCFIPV

The experiment concerns the target Cytochrome P450 2C19 (Homo sapiens) (UniProt P33261). The experiment can be described thus: Cytochrome panel assay with activity outcomes. The settings on record: recombinant CYP, pro-luciferin dealkylation, luminescence, p450-cyp2c19; series mostly up to 57.1 µM; activity, negative = inhibition: at the top concentration.
Consider `C[C@H]1[C@@H](O)[C@@H](C)\C=C/C=C\C=C/C=C\C=C/C=C\C=C/[C@@H](O[C@H]2O[C@@H](C)[C@@H](O)[C@@H](N)[C@@H]2O)C[C@@H]2O[C@](O)(C[C@@H](O)C[C@@H](O)[C@@H](O)CC[C@@H](O)C[C@@H](O)CC(=O)O[C@H]1C)C[C@@H](O)[C@H]2C(=O)O` (stereo in doubt), for which the activity, negative = inhibition was 96.2% [at 25.6 µM] (inactive).

Regarding `NS(=O)(=O)c1cc(C(=O)O)c(O)c2ccccc12`, the activity, negative = inhibition was -24.4% [at 11.4 µM] (inactive).

`COc1ccc(CN(CCC#N)C(=S)NC(=O)c2ccccc2)cc1`: the AC50 was 7.94 µM (active).

`O=C1CCN(S(=O)(=O)c2ccccc2)N1`: the AC50 was 17.8 µM (active).

`COCCNC(=O)Cn1cnc2ccc(S(=O)(=O)N3CCC(C)CC3)cc2c1=O`: the “activity, negative = inhibition” value was -16.1% (inactive).

Regarding `c1ccc(Nc2ncnc3ccc(-c4ccc5c(c4)OCO5)cc23)cc1`, the “activity, negative = inhibition” value was -41.2% (inactive).

As to `O=S(=O)(O)[C@@H](CO)c1ccccc1` (tested in a mixture with another compound), the activity, negative = inhibition is -9.78% [at 11.4 µM] (inactive).

In the case of `Cc1ccc(C)n1N1C(=O)/C(=C\c2ccc(Cl)cc2)SC1=S`, the AC50 was 7.94 µM (active).

As for `CC(=O)Nc1ccc(S(=O)(=O)NCC2CCC(C(=O)NCCC(C)C)CC2)cc1` (stereo not drawn), the AC50 is 31.6 µM (active).

Turning to `Cc1ccc(NC(=O)/C(=C/c2cccc([N+](=O)[O-])c2)NC(=O)C2CCCCC2)c(C)c1`, the “activity, negative = inhibition” value was -19.8% (inactive).

Turning to `CC(C)NC(=O)c1ccc2c(=O)n(Cc3ccco3)c(=S)[nH]c2c1`, the “activity, negative = inhibition” value was -20.7% (inactive).

For `CC(=O)Nc1ccc(Nc2ncnc3c2cnn3-c2ccccc2)cc1`, the AC50 was 2.82 µM (active).

Turning to `Fc1ccc(Cn2c(SCc3ccc(F)c(F)c3)nnc2C(F)(F)F)cc1`, the AC50 is 2.24 µM (active).

Take `CCCC[C@@H]1C[C@H]1C(NC(=O)c1ccco1)c1ccc(Cl)cc1` (stereo partly drawn): the AC50 was 0.316 µM (active).

Consider `CCC1C(=O)N=C(SCC(=O)Nc2ccc(C(=O)OC)cc2)NC1=O` (stereo not drawn), for which the AC50 is 22.4 µM (active).

With `CCOC(=O)c1cnc2c(cnn2C)c1NCCCN(C)C`, the “activity, negative = inhibition” value is -21.4% (inactive).

Consider `COCCSc1nnc(NC(=O)C(C)(C)C)s1`, for which the “activity, negative = inhibition” value was -29.9% (inactive).

Regarding `Cc1ncc(COP(=O)(O)O)c(C)c1O`, the activity, negative = inhibition is 11.9% [at 11.4 µM] (inactive).

As for `CC(C)(C)C(=O)OCc1cn(-c2ccc(Cl)cc2)nn1`, the AC50 was 8.91 µM (active).

On to `COc1ccc(Cc2ccccc2C(=O)O)c2ccccc12`, for which the activity, negative = inhibition was 12.2% [at 11.4 µM] (inactive).

In the case of `CCCCCCCCC(=O)NCc1cc(OC)c(O)cc1I`, the AC50 result is “inactive”.

Take `COc1ccccc1-c1ccc2ncnc(NCc3cccnc3)c2c1`: the AC50 was 0.00794 µM (active).

Take `Cc1nc2cnc(N(C)C)nc2n(CCC#N)c1=O`: the “activity, negative = inhibition” value is 16.4% (inactive).

Regarding `OC[C@@H](O)[C@@H](O)[C@@H](O)[C@@H](O)c1nc2ccc(Cl)cc2[nH]1`, the activity, negative = inhibition was -0.441% [at 11.4 µM] (inactive).

With `CCOC(=O)N1CCN(C(=O)CCn2nc(-c3ccccc3)ccc2=O)CC1`, the “activity, negative = inhibition” value is 31% (inactive).

For the compound `Cc1ccccc1C(=O)NN(C)c1nc2ccccc2nc1C(F)(F)F`, the AC50 was 0.355 µM (active).

For `Cn1nnnc1SCC(=O)Nc1ccccc1[N+](=O)[O-]`, the “activity, negative = inhibition” value was -18% (inactive).

As for `Cn1c(-c2ccc(F)cc2)cnc1NCc1ccc(F)cc1`, the AC50 was 2.51 µM (active).

Consider `Cc1ccc(S(=O)(=O)N(CC(=O)N/N=C/c2ccc(F)cc2)c2cccc3cccnc23)cc1`, for which the AC50 is 1.12 µM (active).

On to `COc1ccc(Oc2ncc3ncc(=O)n(C[C@H]4CCCO4)c3n2)cc1`, for which the “activity, negative = inhibition” value was -37% (inactive).

As for `Cc1ccc(OCC(=O)NC2=NCCS2)cc1`, the AC50 was 17.8 µM (active).

Consider `CCOC(=O)C1=C(O)/C(=C/c2cc(OC)c(OC)c(OC)c2)N=C1C`, for which the “activity, negative = inhibition” value is -19.3% (inactive).

For the compound `COc1cccc(C2=NOC(C(=O)NCCN3CCOCC3)C2)c1` (stereo not drawn), the “activity, negative = inhibition” value is -20.2% (inactive).

As to `O=c1oc2cc(Oc3ccc(C(F)(F)F)cc3[N+](=O)[O-])ccc2c2c1CCCC2`, the “activity, negative = inhibition” value was -6.74% (inactive).

In the case of `Cc1ccc(C(=O)N/N=C\c2cccn2C)cn1`, the “activity, negative = inhibition” value is 18.1% (inactive).

`O=C(O)CCc1nc(-c2ccccc2-n2cccc2)no1`: the “activity, negative = inhibition” value was -29.3% [at 11.4 µM] (inactive).

On to `c1csc(CNc2ncncc2-c2ccoc2)c1`, for which the AC50 is 15.8 µM (active).

Regarding `O=C1C=CC(=Nc2cccc3c(N=C4C=CC(=O)O4)cccc23)O1`, the activity, negative = inhibition was -74.7% [at 11.4 µM] (inactive).

In the case of `Cc1cc(Cc2c(C)c(C)c(Cc3cc(C)cc(C(C)(C)C)c3O)c(C)c2C)c(O)c(C(C)(C)C)c1`, the activity, negative = inhibition was 37.4% [at 11.4 µM] (inactive).

For `COc1cccc(Nc2ncc3nc(-c4cc(F)cc(F)c4)c(=O)n(CCC#N)c3n2)c1`, the “activity, negative = inhibition” value is -0.627% (inactive).

For `Cc1ccc(CS(=O)(=O)CCC(=O)NCc2ccccn2)cc1`, the “activity, negative = inhibition” value is -22.8% (inactive).

On to `COc1cc(CNn2nnnc2N)ccc1OCc1c(Cl)cccc1Cl`, for which the AC50 is 2.51 µM (active).

As for `Cc1ccc(C)c(S(=O)(=O)NCc2ccc(C(=O)N3CCC(Cc4ccccc4)CC3)cc2)c1`, the AC50 is 4.47 µM (active).

With `Cc1cnc(CNc2cc(-c3ccccc3Cl)ncn2)cn1`, the AC50 entry was “inactive”.

For `COCC(=O)N1CCC2(CC1)CCN(c1ccccn1)CC2`, the “activity, negative = inhibition” value was -28.4% (inactive).

Consider `Cc1cc(NC(=O)COc2ccc(Cl)cc2Cl)n(-c2ccccc2)n1`, for which the AC50 was 1.12 µM (active).

With `C=CCOc1c2ccc(C(=O)NC3CCCc4ccccc43)cc2nn1C` (stereo not drawn), the “activity, negative = inhibition” value is -27.6% (inactive).

As for `Cc1ccc(S(=O)(=O)N[C@H](C(=O)O)C(C)C)cc1`, the “activity, negative = inhibition” value was 4% [at 11.4 µM] (inactive).

Regarding `O=[N+]([O-])c1cccc(-c2nc(-c3cccs3)c(-c3cccs3)[nH]2)c1`, the AC50 is 3.16 µM (active).

Regarding `CC(=O)NCCNc1ncncc1-c1ccccc1CN(C)C`, the “activity, negative = inhibition” value was -8.79% (inactive).

For `O=c1c(-c2cccs2)nc2cncnc2n1C1CC1`, the “activity, negative = inhibition” value was -26.9% (inactive).

For the compound `CC1(C)Oc2cc(N)c([N+](=O)[O-])cc2O1`, the AC50 is 10 µM (active).

For `Cc1cc(NC(=O)CN2C(=O)NC(C)(c3ccc(OC(F)F)cc3)C2=O)no1` (stereo not drawn), the “activity, negative = inhibition” value is -9.86% (inactive).

Take `COC(=O)[C@@H]1[C@@H]2C[C@H]3c4[nH]c5ccccc5c4CCN3C[C@@H]2CC[C@@H]1OS(=O)(=O)O`: the activity, negative = inhibition is -2.78% [at 11.4 µM] (inactive).

With `C=C(C)c1cccc(C(C)(C)NC(=O)Nc2cc(C)ccc2OC)c1`, the AC50 – broadly, the concentration at which the activity in the assay is half-maximal – is 3.98 µM (active).

As to `S=c1nc(-c2ccccc2)oc2c1CCCC2`, the AC50 was 15.8 µM (active).

For `CN(CCc1ccc(Cl)c(Cl)c1)CCN1CCCCCC1`, the “activity, negative = inhibition” value is -43.2% (inactive).

With `CC(=O)NC1(c2ccc(F)cc2)CCN(C(=O)Nc2ccc(F)cc2F)CC1`, the AC50 is 7.08 µM (active).

As to `CC(C)CO/N=C1/[C@H]2O[C@@H]2[C@@H](O)[C@H]2[C@H]1CCn1c(=O)n(C)c(=O)n12`, the activity, negative = inhibition is -6.23% [at 11.4 µM] (inactive).

In the case of `O=C(Nc1nccs1)C1Cc2ccccc2CN1S(=O)(=O)c1ccc(F)cc1` (stereo not drawn), the AC50 is 0.891 µM (active).

Take `COc1ccc(-n2c(=O)c(-c3ccc(Cl)cc3)nc3cnc(N4CCOCC4)nc32)cc1`: the AC50 is 25.1 µM (active).

On to `CCOC(=O)c1nnn(-c2nonc2N)c1-c1ccccc1`, for which the AC50 was 2.82 µM (active).

On to `CN1C(C(=O)Nc2ccccn2)=C(O)c2ccccc2S1(=O)=O`, for which the AC50 entry is “inactive and 6.31 µM (active)”.

The record behind these values is PubChem BioAssay AID1851 (National Center for Advancing Translational Sciences (NCATS), 2009).
